A short description of test [1]: qHTS assay to identify small molecule agonists of the vitamin D receptor (VDR) signaling pathway - cell viability counter screen (AID 743224). Also: series mostly up to about 63 µM; nearly all actives have a fitted effect of over 50% in size. In short, it runs like this:
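Compounds were pin-transferred onto VDR-bla cells plated 4 h earlier; following 16 h incubation at 37C, cell viability was quantified by CellTiter-Glo luminescence after 30 min at room temperature.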
For orientation: Quantitative high-throughput screening tests each substance at several concentrations.

Test [2] can be described thus: qHTS assay to identify small molecule antagonists of the vitamin D receptor (VDR) signaling pathway - cell viability counter screen (AID 743225). Also: nearly all actives have a fitted effect of over 50% in size. Summed up:
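Compounds were pinned onto VDR-bla HEK 293T cells together with 1-alpha,25-dihydroxyvitamin D3 at 3 nM final. After 16 h at 37C and 5% CO2 plus the reporter readout, cell viability was measured by CellTiter-Glo luminescence (30 min, room temperature).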

Test [3] is described as follows: qHTS assay to identify small molecule agonists of the NFkB signaling pathway (AID 1159509; active = well fitted curve in the direction sought with a large enough effect in the signal ratio in the repeat runs, not every such curve was filed as active; the % refers to the signal ratio; also: series mostly up to about 61 µM). In short, it runs like this:
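Readout: FRET fluorescence, 405 nm excitation, 460/530 nm emission; beta-lactamase expression disrupts FRET. Cells: ME-180 stably carrying NF-kB-driven bla reporter. Compound exposure 5 hr, 37 C, 5% CO2.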

The nature of test [4]: qHTS assay to identify small molecule agonists of the NFkB signaling pathway - cell viability counter screen (AID 1159515; calls by dose curve; also: series mostly up to about 61 µM; nearly all actives have a fitted effect of over 55% in size). In short, it runs like this: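 Parallel cytotoxicity counter screen in ME-180 cells carrying an NFkB-response-element beta-lactamase reporter, 2,000 cells/well. Compound exposure lasted 5 hr at 37 C, 5% CO2. Cell viability was quantified by CellTiter-Glo luminescence.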

Test [5] can be described thus: qHTS assay to identify small molecule agonists of the endoplasmic reticulum stress response signaling pathway (AID 1159516; active = well fitted activation curve with a large enough effect in the signal ratio in the repeat runs, not every such curve was filed as active; the % refers to the signal ratio). In short, it runs like this:
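Using a HeLa line with an ESRE-driven beta-lactamase gene, agonist activity was measured by FRET substrate fluorescence (460 and 530 nm emission) after cells were treated with compounds for 5 hr at 37 C and 5% CO2.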

Test [6] in a line: qHTS assay to identify small molecule agonists of the endoplasmic reticulum stress response signaling pathway - cell viability counter screen (AID 1159517; calls by dose curve; also: nearly all actives have a fitted effect of over 50% in size; also: potency is read from the fitted curve at half-maximal effect). Summed up: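 Cytotoxicity of test compounds toward ESRE-bla HeLa cells was assessed after 5 hr exposure. The luminescent CellTiter-Glo signal was measured 30 min after reagent addition.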
Test [7] in a line: qHTS assay to identify small molecule antagonists of the retinoid-related orphan receptor gamma (ROR-gamma) signaling pathway - cell viability counter screen (AID 1159520). Also: nearly all actives have a fitted effect of over 50% in size. In short, it runs like this: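 Tet-on ROR gamma CHO cells (1,000/well) were plated 4 hr, given compounds in DMSO for 2 hr at 37 C, then induced with 1 uM final doxycycline for 16 hr. Viability was read as ATP by CellTiter-Glo luminescence after 30 min.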

In test [8] the target is Nuclear receptor ROR-gamma (Homo sapiens) (UniProt P51449). The test is described as follows: qHTS assay to identify small molecule antagonists of the retinoid-related orphan receptor gamma (ROR-gamma) signaling pathway (AID 1159521). In short, it runs like this: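 Test compounds were applied to Tet-on RORγ CHO cells 2 h ahead of doxycycline hyclate (1 uM final). Luciferase reporter activity was quantified by luminescence after 16 h at 37 C and 5% CO2.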

Test [9] can be described thus: qHTS assay to identify small molecule agonists of the AP-1 signaling pathway - cell viability counter screen (AID 1159525; calls by dose curve; also: nearly all actives have a fitted effect of over 55% in size). In short, it runs like this: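 Each titration point was normalised to DMSO and tetra n-octyl ammonium bromide controls. The read was Cell Titer Glo luminescence after 30 min at RT, following 5 h compound exposure of ME-180 AP-1-bla cells at 37 °C.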

The nature of test [10]: qHTS assay to identify small molecule agonists of the AP-1 signaling pathway (AID 1159526; calls by dose curve).
Test [11] has as its target Retinoic acid receptor RXR-alpha (Homo sapiens) (UniProt P19793). The test is described as follows: qHTS assay to identify small molecule agonists of the RXR signaling pathway (AID 1159527; calls by dose curve; also: nearly all actives have a fitted effect of over 35% in size). In short, it runs like this:
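Using 9-cis retinoic acid as the reference agonist, chemicals were tested in HEK 293T cells […] for 16 hr; substrate loading lasted 2 hr at room temperature.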

Test [12] is described as follows: qHTS assay to identify small molecule agonists of the RXR signaling pathway - cell viability counter screen (AID 1159529). Summed up: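 Compounds dissolved in DMSO were pinned onto HEK 293T cells carrying a beta-lactamase reporter under RXR-alpha control and incubated 16 hr. Cytotoxicity was then quantified by CellTiter-Glo luminescence.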
The nature of test [13]: qHTS assay to identify small molecule antagonists of the retinoid acid receptor (RAR) signaling pathway - cell viability counter screen (AID 1159551). Also: nearly all actives have a fitted effect of over 35% in size. In short, it runs like this: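 ATP-based viability, C3RL4 cells, 6 h at 37 C with 1 uM final retinol co-added after compound; luminescence read 30 min post CellTiter-Glo, RT.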
The nature of test [14]: qHTS assay to identify small molecule agonists of the retinoic acid receptor (RAR) signaling pathway (AID 1159553). In short, it runs like this: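 Quantitative high-throughput format: the Tox21 10K library was tested on C3RL4 RARE-luciferase cells for 6 hr at 37 C and 5% CO2, with luminescence measured after a 30 min room-temperature reagent step.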
Test [15] can be described thus: qHTS assay to identify small molecule antagonists of the estrogen related receptor (ERR) signaling pathway - cell viability counter screen (AID 1224818).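 Also: series mostly up to about 46 µM; viability measured after 17.5 h of compound exposure.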 In short, it runs like this: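 Quantitative high-throughput viability counter screen in ERR cells. Compounds (DMSO) incubated 17.5 h at 37 C; read-out was CellTiter-Fluor fluorescence.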
A short description of test [16]: qHTS assay to identify small molecule antagonists of the estrogen related receptor (ERR) signaling pathway (AID 1224819). Summed up:
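ERR reporter cell line (NTP) plated at 2,000 cells/well, settled 6 h at 37C/5% CO2, then exposed to LOPAC compounds for 18 h at 37C. One-Glo luciferase luminescence read after 30 min at room temperature.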

Test [17] can be described thus: qHTS assay to identify small molecule agonists of the estrogen related receptor (ERR) signaling pathway (AID 1224820). Summed up: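 Luminescence readout (One-Glo, 30 min RT) from NTP-supplied ERR cell line exposed to compounds for 18 h at 37 C. Cells seeded 2,000 per well and pre-incubated 6 h before pin-tool compound transfer.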
Test [18] relates to estrogen-related receptor alpha (ERRalpha) with PGC-1alpha coactivator, human. The test is described as follows: qHTS assay to identify small molecule antagonists of the estrogen related receptor signaling pathway with the pleiotropic PPARgamma coactivator (PGC) (AID 1224821; calls by dose curve). In short, it runs like this:
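PGC/ERR reporter cells; 6 h pre-incubation 37 C/5% CO2; pin-tool compound in DMSO, 18 h 37 C; One-Glo added, 30 min RT; luminescence read. qHTS antagonist mode.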

Test [19] in a line: qHTS assay to identify small molecule antagonists of the estrogen related receptor signaling pathway with the pleiotropic PPARgamma coactivator (PGC) cell viability counter screen (AID 1224822; also: series mostly up to about 46 µM). Summed up:
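Cytotoxicity in the PGC/ERR cell line is assessed with CellTiter-Fluor, read as fluorescence intensity 30 min after reagent addition, following 17.5 h compound treatment at 37 C.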

The nature of test [20]: qHTS assay to identify small molecule antagonists of the retinoic acid receptor (RAR) signaling pathway (AID 1159552; also: nearly all actives have a fitted effect of over 50% in size). In short, it runs like this:
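Test chemicals and DMSO controls were pin-transferred onto C3RL4 cells a day after seeding; retinol (1 uM final) followed at once. Luminescent reporter output was quantified after 6 hr of co-incubation and 30 min with detection reagent.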

Values joined by “and” are separate entries in the source; they are usually repeats but may differ in a detail not shown here. Identical values can stand only once. Results filed as inconclusive are left out. Some compounds were tested as several samples or in several runs, with calls that do not always agree. Active and inactive are the calls of the source. Unless noted, calls follow the shape of the dose curve; as a rule, active = well fitted curve in the direction sought with a large enough effect in the repeat runs; inconclusive = weak or mixed curves; inactive = no such curve, though single readings can be large; an effect the other way counts as inactive or inconclusive.

Sequence of Retinoic acid receptor RXR-alpha (Homo sapiens) (P19793 whole entry, looked up): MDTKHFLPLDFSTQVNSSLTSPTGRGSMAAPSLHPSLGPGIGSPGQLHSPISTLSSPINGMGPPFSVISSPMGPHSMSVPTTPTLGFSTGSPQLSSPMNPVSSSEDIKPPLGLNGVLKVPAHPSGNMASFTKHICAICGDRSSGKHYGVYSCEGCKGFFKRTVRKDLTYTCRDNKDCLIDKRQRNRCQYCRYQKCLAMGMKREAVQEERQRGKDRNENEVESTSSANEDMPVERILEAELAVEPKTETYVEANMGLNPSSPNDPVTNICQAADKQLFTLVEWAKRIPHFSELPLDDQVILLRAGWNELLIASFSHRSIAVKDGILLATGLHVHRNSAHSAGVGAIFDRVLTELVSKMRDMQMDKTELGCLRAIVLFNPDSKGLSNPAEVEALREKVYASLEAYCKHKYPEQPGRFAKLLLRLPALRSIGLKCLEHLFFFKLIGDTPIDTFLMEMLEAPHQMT

As for `CN(C)CCOC(=O)COc1ccc(Cl)cc1`, the call in [1], in test [2], in test [3], in test [4], in test [5] and in [7] was inactive. In addition, the outcome in test [9], in [12], in test [13], in [15], in test [16] and in test [17] was inactive. Further, the molecule was classed as inactive in test [18] and in test [19]. The Potency result in [6], in test [8], in [10], in test [11] and in test [14] was “inactive” throughout.
For the molecule `COc1ccccc1OCC(O)CO` (stereo unspecified), the result in test [1], in test [2], in test [3], in test [4], in test [5] and in [7] was inactive. The result in test [9] and in [13] was inactive. Further, the Potency result in test [6], in test [8], in [10] and in test [11] was “inactive” in each case.
For `CCOC(=O)c1ccc(N)cc1`, the outcome in test [1], in test [2], in [3], in test [4], in [5] and in test [7] was inactive. Further, the call in test [9], in [12] and in [13] was inactive. The Potency result in test [6], in [8], in test [10] and in test [11] was “inactive” each time.
As to `C=CC(=O)OCCC(=O)O`, the molecule was called inactive in test [1], in test [2], in test [3], in test [4], in test [5] and in [7]. In addition, the result in test [9] and in test [13] was inactive. Also, the Potency result in [6], in test [8], in test [10], in test [11] and in [14] was “inactive” each time.
Take `CC(CCl)OP(=O)(OC(C)CCl)OC(C)CCl` (stereo unspecified): the molecule was called inactive in [1], in [2], in test [3], in [4], in [5] and in [7]. The call in test [9] and in test [13] was inactive. The Potency result in test [6], in test [8], in test [10], in test [11] and in [14] was “inactive” each time.
Take `OCc1ccccc1`: the molecule was called inactive in test [1], in test [2], in [3], in test [4], in test [5] and in test [7]. In addition, the molecule was classed as inactive in [9], in test [12], in [13] and in test [20]. The Potency entry in test [8], in test [10], in [11] and in test [14] was “inactive” in each case.
Consider `CCCCC(C=O)CC` (stereo unspecified), for which the molecule was called inactive in test [1], in [2], in test [3], in test [4], in test [5] and in test [7]. Moreover, the result in test [9], in test [12], in test [13] and in [20] was inactive. Besides, the Potency entry in [8], in test [10], in [11] and in test [14] was “inactive” each time.
Consider `CCCCCCCCCCN`, for which the call in test [1], in test [2], in [3], in test [4], in [5] and in test [7] was inactive. Also, the call in [9], in test [12], in test [13] and in [20] was inactive. The Potency entry in test [6] is “inactive and 21.9 µM (active)”. Also, the Potency result in [8], in test [10], in [11] and in test [14] was “inactive” in each case.
Take `Clc1ccccn1`: the result in test [1], in test [2], in test [3], in test [4], in test [5] and in test [7] was inactive. For the same molecule, the result in [9], in test [12] and in [13] was inactive. Besides, the Potency result in [8], in test [10], in [11] and in test [14] was “inactive” in each case.

Values taken from PubChem BioAssay (Tox21).
